# How the values were obtained:
# Conditions in all cases: concentration: 1 μM, replicates: in singlicate; n = 1
# MAP3K4 = test system: MAP3K4
# MAP4K2 = test system: MAP4K2
# MAP4K3 = test system: MAP4K3
# MAP4K4 = test system: MAP4K4
# MAP4K5 = test system: MAP4K5
# MAPKAPK2 = test system: MAPKAPK2
# MAPKAPK5 = test system: MAPKAPK5
# MARK1 = test system: MARK1
# MARK2 = test system: MARK2
# MARK3 = test system: MARK3
# MARK4 = test system: MARK4
# MAST1 = test system: MAST1
# MEK1 = test system: T1, MEK1
# T1 construct: gene MAP2K1
# MEK2 = test system: T2, MEK2
# T2 construct: gene MAP2K2
# MEK3 = test system: T3, MEK3
# T3 construct: gene MAP2K3
# MEK4 = test system: T4, MEK4
# T4 construct: gene MAP2K4
# MEK5 = test system: T5, MEK5
# T5 construct: gene MAP2K5
# MEK6 = test system: T6, MEK6
# T6 construct: gene MAP2K6
# MELK = test system: MELK
# MERTK = test system: MERTK
# 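Also: KINOMEscan kinase panel screen.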
SMILES,%Inh (MAP3K4),%Inh (MAP4K2),%Inh (MAP4K3),%Inh (MAP4K4),%Inh (MAP4K5),%Inh (MAPKAPK2),%Inh (MAPKAPK5),%Inh (MARK1),%Inh (MARK2),%Inh (MARK3),%Inh (MARK4),%Inh (MAST1),%Inh (MEK1),%Inh (MEK2),%Inh (MEK3),%Inh (MEK4),%Inh (MEK5),%Inh (MEK6),%Inh (MELK),%Inh (MERTK)
CCC(=O)c1c(-c2ccccc2)c2cc(Cl)ccc2c(=O)n1Cc1cc(S(C)(=O)=O)n(CC(F)F)n1,9%,0%,0%,0%,0%,0%,5%,0%,1%,0%,0%,0%,1%,12%,0%,18%,0%,0%,0%,0%
Nc1nccc2scc(-c3ccc4c(c3)CCN4C(=O)Cc3ccccc3)c12 [GSK2576924],10%,6%,17%,24%,48%,6%,0%,0%,1%,1%,0%,0%,2%,7%,0%,5%,93.2%,6%,16%,22%
Cc1cc(Nc2nc(-c3cccc(C)n3)nc3ccccc23)ccn1 [GW872411],0%,0%,12%,0%,0%,0%,0%,21%,13%,22%,27%,0%,2%,9%,12%,0%,4%,0%,0%,25%
COc1ccc(Nc2nccc(N3CCC(NS(=O)(=O)c4ccc(NC(C)=O)cc4)C3)n2)cc1 (stereo not drawn) [GSK1379729],13%,2%,11%,21%,15%,49%,1%,0%,0%,0%,0%,0%,0%,10%,12%,5%,36%,0%,17%,25%
COc1cccc(-n2cnc3c(N)ncnc32)c1 [SKF-97416],31%,33%,0%,0%,0%,0%,1%,0%,13%,37%,0%,59%,12%,12%,43%,36%,80%,18%,0%,0%
COc1cc(Nc2nccc(N3CCC(NC(=O)C4COc5ccccc5O4)C3)n2)cc(OC)c1OC (stereo not drawn) [GSK1379761],22%,0%,2%,6%,0%,0%,0%,0%,0%,0%,0%,0%,25%,0%,0%,0%,97.2%,0%,11%,36%
Cc1cccc(-c2cc(-c3c[nH]nc3-c3ccccn3)ccn2)c1 [GW679395],13%,0%,0%,0%,0%,17%,0%,0%,0%,0%,0%,0%,0%,0%,0%,36%,27%,0%,0%,12%
O=C(Nc1n[nH]c2nc(-c3ccccc3)c(Br)cc12)C1CC1 [SB-708998],0%,1%,0%,17%,13%,0%,0%,0%,0%,0%,0%,0%,0%,0%,0%,21%,42%,0%,6%,27%
COC(=O)c1c(-c2ccccc2)c2cc(Br)ccc2c(=O)n1Cc1ccc(NC(=O)CCC(=O)O)cc1,38%,0%,0%,0%,0%,16%,4%,7%,6%,0%,4%,29%,0%,3%,11%,10%,10%,21%,7%,3%
CCn1c(-c2nonc2N)nc2ccccc21 [SB-693162/GW549034],0%,4%,0%,0%,0%,0%,33%,0%,25%,0%,0%,5%,30%,25%,47%,48%,18%,0%,15%,0%
CN1C(=O)C(Nc2cc(Cl)c(O)c(Cl)c2)=C(c2ccc(Cl)cc2)C1=O [SB-404321],0%,0%,0%,0%,0%,89%,0%,0%,10%,0%,0%,41%,0%,0%,29%,0%,25%,0%,0%,30%
COc1cc2ncn(-c3cc(OCCCc4ccccc4)c(C(N)=O)s3)c2cc1OC [GSK205189],16%,0%,0%,14%,39%,7%,0%,0%,0%,0%,0%,0%,0%,0%,0%,0%,96.8%,0%,0%,0%
Nc1ncnc2c1ncn2-c1ccc(Cl)cc1 [AH2635],0%,0%,0%,12%,0%,10%,0%,0%,0%,3%,13%,0%,0%,0%,0%,12%,48%,0%,0%,10%
CCC(=O)c1c(-c2ccccc2)c2cc(Cl)ccc2c(=O)n1Cc1cc(S(C)(=O)=O)n(CCC(C)(C)O)n1,14%,0%,0%,0%,18%,23%,20%,0%,15%,18%,0%,0%,11%,19%,23%,40%,0%,8%,16%,13%
COc1ccc(-n2cnc3c(N)ncnc32)cc1 [SKF-97236],0%,22%,0%,17%,19%,15%,0%,15%,0%,0%,19%,0%,0%,0%,11%,29%,56%,0%,0%,35%
COc1cc(Nc2nccc(N3CCC(NC(=O)C(C)c4ccc(Cl)cc4)C3)n2)cc(OC)c1OC (stereo not drawn) [GSK1379757],0%,0%,0%,8%,5%,14%,0%,0%,0%,0%,11%,0%,0%,0%,0%,5%,59%,0%,6%,0%
Cl.NS(=O)(=O)c1cccc(Nc2cc(-c3ccc(F)cc3)n[nH]2)c1 [GW824645],1%,0%,0%,0%,0%,0%,0%,0%,19%,14%,6%,9%,12%,45%,22%,27%,70%,0%,0%,0%
COc1cc2nccc(Nc3cccc(Oc4ccccc4)c3)c2cc1OC.Cl [GW284543],0%,0%,0%,0%,0%,15%,0%,0%,8%,31%,1%,7%,87%,88%,0%,0%,99.9%,0%,8%,0%
COc1ccc(-c2coc3ccc(-c4nnc(SCc5cccc(C#N)c5)o4)cc23)cc1,11%,0%,13%,13%,12%,0%,18%,20%,18%,10%,13%,31%,4%,13%,0%,38%,21%,16%,11%,0%
COc1cc(Nc2ccnc3ccc(C(F)(F)F)cc23)cc(OC)c1OC [GW577382],7%,1%,0%,15%,4%,0%,0%,8%,0%,0%,11%,4%,14%,0%,0%,32%,50%,0%,13%,27%
CN1C(=O)C(Nc2ccccc2)=C(c2ccccc2)C1=O [SB-300079],0%,0%,0%,0%,0%,0%,0%,10%,0%,23%,12%,100%,19%,34%,25%,18%,41%,0%,0%,0%
COc1ccc(CNC(=O)NC2CCN(c3ccnc(Nc4ccc(F)cc4)n3)C2)cc1 (stereo not drawn) [GSK1379706],0%,0%,0%,3%,2%,24%,2%,0%,0%,4%,3%,53%,29%,21%,0%,28%,25%,12%,21%,39%
Cc1c(Cn2c(C)nn3c(=O)cc(N4CCO[C@H](C)C4)nc23)cccc1C(F)(F)F [GSK2373690],43%,0%,0%,3%,0%,23%,0%,0%,0%,0%,0%,0%,0%,0%,0%,12%,1%,0%,0%,14%
O=c1cc(N2CCOCC2)nc2n(Cc3ccc(F)c(Cl)c3)ccn12 [GSK2297099],25%,0%,0%,0%,0%,2%,0%,0%,0%,0%,0%,0%,0%,0%,0%,5%,1%,14%,0%,0%
COc1cc2nccc(Nc3ccc(OCc4ccc(NC(C)=O)cc4)cc3)c2cc1OC.Cl [GW440135],37%,1%,0%,0%,0%,28%,0%,0%,0%,0%,8%,0%,19%,0%,14%,2%,99.6%,0%,0%,40%
Cc1nnc(-c2ccc(C)c(-c3ccc(C(=O)O)cc3)c2)o1 [GW608005],8%,0%,0%,10%,0%,1%,0%,4%,0%,0%,21%,0%,0%,0%,0%,14%,0%,0%,0%,25%
Nc1ncnc2c1ncn2-c1cccc2ccccc12 [SKF-97184],2%,0%,0%,0%,0%,0%,0%,23%,0%,52%,29%,53%,5%,24%,38%,8%,26%,22%,0%,0%
Cc1ccccc1COc1cc(-n2cnc3cc(Cl)ccc32)sc1C(N)=O [GW813349],20%,0%,0%,12%,20%,0%,0%,0%,0%,14%,8%,0%,6%,14%,19%,0%,59%,0%,33%,16%
Nc1n[nH]c2nnc(-c3ccccc3)c(-c3ccccc3)c12 [GW554060],0%,0%,0%,0%,0%,22%,0%,0%,0%,0%,0%,9%,0%,0%,5%,14%,30%,0%,18%,0%
CCCC(=O)Nc1n[nH]c2ncc(-c3cccc4ccccc34)cc12 [SB-642057],34%,0%,12%,8%,7%,8%,0%,2%,0%,0%,0%,0%,4%,8%,0%,0%,12%,0%,33%,0%

# Source: article PMC5540273 (PLoS ONE, 2017)
